Our source for the outcome values is PubChem BioAssay AID624134 (Broad Institute, 2012).

About 1,100 (69%) of roughly 1,600 compounds were called active. So high a share suggests a set chosen from earlier hits. Only a sample is shown. Entries with a potency or affinity are not part of this list. Results filed as inconclusive are left out.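 Rule for the calls: active = signal drop with fitted half-maximal concentration no higher than twice the top valid tested concentration; inconclusive = flat curve with 30 to 70% signal loss, or poor fit; inactive = the rest, including signal rises and flat curves within 30%.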

The test can be described thus: HepG2 cell cytotoxicity, dose response, cytotoxicity control for Shn3 inhibitor project, CellTiter-Glo, cherry-picked (AID 624134). The settings on record: HepG2 viability, CellTiter-Glo ATP luminescence, 48 h; series mostly up to 35 µM.
As to `CC(C)CCNC(=O)c1cc2c(=O)[nH]c3ccccc3c2s1`, the result was inactive.
To `Cc1ccc(OC(=O)CCC(=O)Oc2ccc(C)cc2C)c(C)c1` belongs “inactive”; to `CCCC(c1nnnn1Cc1ccc(OC)cc1)N1CCN(c2ccccc2)CC1` (stereo not given), “inactive”; to `CCOC(=O)C1CCN(C(=O)c2ccc(OCC(=O)Nc3cccc(C(F)(F)F)c3)c(OC)c2)CC1`, “inactive”.
On to `Cc1ccccc1N/C(=N/S(=O)(=O)c1ccccc1)c1ccc(F)cc1`, for which the compound was classed as inactive.
`CCOC(=O)C1CCCN(S(=O)(=O)c2ccc(S(=O)(=O)N(CC)CC)cc2)C1` (stereo not given): the call was inactive.
The entry for `Cc1ccc(CNC(=O)CSc2c3c(nc4ccc(Cl)cc24)CCCC3)o1` is “inactive”.
With `CCOc1cc(/C=C2\C(=O)ON=C2C)ccc1OCc1ccccc1`, the compound was classed as inactive.
`CC1=NOC(=O)/C1=C\c1ccc(-c2cc(Cl)ccc2Cl)o1`: the compound was classed as inactive.
Consider `O=C(CSc1nc2c(c(=O)n1-c1ccc(Br)cc1)SCC2)NCc1ccco1`, for which the compound was classed as inactive.
With `Cc1cc(-n2c(C)cc(C(=O)CSc3nncn3C)c2C)no1`, the outcome was inactive.
The entry for `CCCC(=O)NC(=S)Nc1ccc(N2CCN(C(=O)c3cccs3)CC2)cc1` is “inactive”.
With `O=C(NCCc1ccccc1)c1ccc2c(c1)OCCO2`, the call was inactive.
Consider `CCOC(=O)c1sc(NC(=O)CCCn2nc([N+](=O)[O-])c(Cl)c2C)c(C(=O)OCC)c1C`, for which the compound was called inactive.
To `CCOC(=O)c1c(NC(=O)c2nn(CC)cc2Br)sc(C)c1C` belongs “inactive”.
With `COc1ccccc1N1CCN(c2ncc(C(=O)N3CCN(c4cccc(Cl)c4)CC3)c3ccccc23)CC1`, the compound was called inactive.
The entry for `O=C(Nc1cccc(S(=O)(=O)NC2=NCCC2)c1)C1CC(=O)N(c2ccc3c(c2)OCCO3)C1` (stereo not given) is “inactive”; for `C=C1C(=O)[C@@]23[C@H](O)C[C@@H]4C(C)(C)CC[C@H](O)[C@]4(C)[C@@H]2C[C@H](O)[C@@H]1[C@H]3O` it is “inactive”; for `O=C(CSc1nc2[nH]ncc2c(=O)[nH]1)Nc1ccccc1C(F)(F)F` it is “inactive”.
Turning to `CCc1c(O)nc(SCC(=O)Nc2ccccc2)n(-c2ccccc2)c1=O`, the outcome was inactive.
Take `O=C(NCCNC(=O)Oc1cccc2ccccc12)Oc1cccc2ccccc12`: the result was inactive.
With `COc1cc2ncnc(N[C@H](C)c3ccccc3)c2cc1OC`, the compound was called inactive.
On to `Cc1cc(C)n(-c2cc(-n3nc(C)cc3C)ncn2)n1`, for which the compound was called inactive.
For `CS(=O)(=O)c1ccc(C(=O)OCC(=O)N2CCOCC2)cc1[N+](=O)[O-]`, the compound was called inactive.
Consider `COc1ccc(C(=O)OCC(=O)Nc2ncc([N+](=O)[O-])s2)cc1OC`, for which the call was inactive.
The entry for `CCn1c(C)cc(C(=O)COC(=O)c2ccccc2[N+](=O)[O-])c1C` is “inactive”; for `C=C1C(=O)C23C(O)C1CCC2C12COC3(O)C(O)C1C(C)(C)CCC2O` (stereo not given) it is “inactive”; for `CCO[C@@H]1OC(C(=O)NC2CC2)=C[C@H](c2coc3ccccc3c2=O)[C@H]1CCCO` it is “inactive”.
On to `CCCCCCCCCCOC(=O)Cn1c(COc2ccc(OC)cc2)[n+](C)c2ccccc21`, for which the call was inactive.
Regarding `CSc1cccc(NC(=O)N2CCCC(CNS(=O)(=O)Cc3ccccc3)C2)c1` (stereo not given), the compound was called inactive.
To `Cc1nc2ncnn2c(C)c1Cc1cccc(F)c1` belongs “inactive”; to `CC(C)=CCC/C(C)=C/CNC(=O)C[C@H]1C[C@H](C(=O)N2CCOCC2)[C@@]2(C)c3[nH]c4cc(CCC(=O)N(C)C)ccc4c3CCN2C1=O`, “inactive”; to `CCC(=O)c1cn(CC(=O)Nc2cccc(C)c2C)c2ccccc12`, “inactive”.
As to `O=C(Cn1cc(C(=O)C2CC2)c2ccccc21)Nc1ccccc1Cl`, the compound was called inactive.
As for `CCN(CC)C(=S)Sc1c(-c2ccccc2)c2cc(Cl)ccc2[nH]c1=O`, the compound was classed as inactive.
As for `COc1ccc(NS(=O)(=O)c2ccc(NC(=O)C(CCSC)NC(N)=O)cc2)cc1` (stereo not given), the result was inactive.
For the compound `COc1ccc(C(=O)NNC(=O)c2cccc(S(=O)(=O)N3CCOCC3)c2)cc1`, the outcome was inactive.
For `O=C(Nc1ccc(S(=O)(=O)N2CCN(Cc3ccccc3)CC2)cc1)c1cnccn1`, the result was inactive.
As for `O=C(COC(=O)c1n[nH]c2ccccc12)Nc1ccc(S(=O)(=O)N2CCCC2)cc1`, the outcome was inactive.
Turning to `O=C(CCS(=O)(=O)c1ccccc1)Nc1nc2c(s1)CCCC2`, the compound was classed as inactive.
For the compound `COc1ccccc1/C=C1\CCCC2=C1Nc1nnnn1C2c1ccccc1OC` (stereo not given), the compound was called inactive.
In the case of `O=C(O)c1cccc(COc2ccc(CO)cc2Cl)c1`, the compound was classed as inactive.
With `O=C(O)c1cccc(COc2ccccc2Cl)c1`, the call was inactive.
For `CCN(CC)Cc1c(O)ccc2c1O/C(=C\C=C\c1ccccc1)C2=O`, the compound was classed as inactive.
To `Cc1ccc(-c2ccc(/C=C3\C(=O)ON=C3c3ccccc3)o2)c([N+](=O)[O-])c1` belongs “inactive”; to `Cc1ccc(NC(=O)C2CCCN(S(=O)(=O)c3c(C)noc3C)C2)cc1` (stereo not given), “inactive”; to `Cc1csc(=O)n1CCC(=O)N(C)Cc1c(F)cccc1Cl`, “inactive”.
For `CCn1cc(CNCc2cn(-c3ccccc3C)nc2-c2ccc(OC)c(F)c2)cn1`, the call was inactive.
With `CCN(CC)S(=O)(=O)c1ccc(N2CCOCC2)c(NC(=O)c2nn(C(C)C)c(=O)c3ccccc23)c1`, the outcome was inactive.
In the case of `CCOC(=O)C1CCN(c2cc3c(cc2NC(=O)c2ccccc2Br)n(C)c(=O)n3C)CC1`, the outcome was inactive.
Regarding `CC[C@]12c3[nH]c4cc(CCC(=O)N(C)C)ccc4c3CCN1C(=O)[C@@H](CC(=O)NC/C=C(\C)CCC=C(C)C)C[C@@H]2C(=O)N1CCN(C(=O)c2ccco2)CC1`, the call was inactive.
For `COc1ccc(-c2cc(C(F)(F)F)nc(S(=O)(=O)CCCC(=O)Nc3cccnc3Cl)n2)cc1OC`, the compound was called inactive.
In the case of `COc1ccc([C@H]2CC(=O)C=C(c3ccc4c(c3)OCO4)C2)cc1OC`, the result was inactive.
In the case of `COc1cc(C(=O)OCC(=O)NC2CCCCCC2)ccc1OCC(C)C`, the compound was classed as inactive.
The entry for `CC(=O)OCC(=O)[C@@]1(O)CC[C@H]2[C@@H]3CCC4=CC(=O)CC[C@]4(C)[C@H]3C(=O)C[C@@]21C` is “inactive”; for `COc1ccc(S(=O)(=O)N2CCOCC2)cc1NC(=O)COC(=O)CC1CC2CCC1C2` (stereo not given) it is “inactive”.
The entry for `Nc1c(Br)cc2c(c1Br)C(O)c1ccccc1-2` (stereo not given) is “inactive”.
In the case of `CN(C)c1ncnc2c1C(c1ccccc1)C(C)(C)O2` (stereo not given), the result was inactive.
The entry for `COc1cc(OC)cc(C(=O)OCC(=O)Nc2ccc(F)cc2F)c1` is “inactive”; for `COc1ccc(OC)c(NC(=O)c2cc(-c3cc(F)ccc3OCC3CCCO3)n[nH]2)c1` (stereo not given) it is “inactive”.
